Shiga toxin inh: Shiga toxin inhibition; Vero cells, Shiga toxin protein synthesis inhibition reporter; inhibition, % at 38.7 µM; 9.2% of 290,000 active; AID 2315; in the data active = inhibition mostly above about 28%, no sharp cut-off; inactive = mostly below about 43%; also: 0% is about no effect
Pf growth 96h: inhibits malaria parasite growth, 96 h. P. falciparum luciferase reporter growth, 96 h. Potency, µM (top dose mostly 28.7 µM), without a hit: top-dose activity change, negative = inhibition, most hits filed as inhibitors. 6.9% of 320,000 active; also: potency is read from the fitted curve at half-maximal effect; % is scaled to controls: 0 for no effect and ±100 for the full control effect
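Two parasite generations (96 h, 37 C, 5% CO2) of compound exposure in infected erythrocytes (0.05% parasitemia, 2% hematocrit). Luciferase-reporter P. falciparum; decreased luminescence indicates inhibited growth, aimed at apicoplast-acting delayed death.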
CHX counter: affects cycloheximide protein synthesis inhibition readout, counter-screen; cell reporter, cycloheximide protein synthesis inhibition counterscreen; max response, %; 12% of 300,000 active; in the data active = max response mostly above about 13%, no sharp cut-off; inactive = mostly below about 14%; also: read at 38.3 µM for the half of the compounds with a filed dose; 0% is about no effect
LASV entry inh: blocks Lassa virus binding to or entry into cells. 1.2% of 300,000 active. AID 540256. Potency, µM (highest dose often 37.9 µM), without a hit: at the top dose activity change, negative = inhibition, usual class: inhibitors. Lassa virus pseudotype entry inhibition, cell reporter; calls by dose curve; tested in HEK293 cells; also: potency is read from the fitted curve at half-maximal effect; % is scaled to controls: 0 for no effect and ±100 for the full control effect; nearly all actives have a fitted effect of over 50% in size
Marburg entry inh: inhibitors of Marburg virus binding or cell entry; AID 540276; Marburg virus pseudotyped entry inhibition, cell reporter; Potency, µM (top dose mostly 37.8 µM), for inactives: at the top dose activity change, negative = inhibition, actives largely listed as inhibitors; 1.8% of 300,000 active; calls by dose curve; tested in HEK293 cells; also: potency is read from the fitted curve at half-maximal effect; % is scaled to controls: 0 for no effect and ±100 for the full control effect
Pf growth 48h: inhibits P. falciparum growth in the first generation, 48 h; P. falciparum luciferase growth in erythrocytes, 48 h; Potency, µM (doses to about 28.7 µM), without a hit: at the highest dose activity change, negative = inhibition, most hits filed as inhibitors; 5.9% of 310,000 active; AID 504832; also: potency is read from the fitted curve at half-maximal effect; % is scaled to controls: 0 for no effect and ±100 for the full control effect
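Firefly luciferase activity from engineered P. falciparum reports growth; inhibitors lower the luminescent signal. Cultures contained 2% hematocrit erythrocytes at 0.1% final parasitemia.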
Active calls of the source: *; i = inactive; ? = inconclusive; . = no result given; + = active, no number; [ ] = dose if it differs, or a comment. This is a sample that favours compounds with a hit; in the whole collection about 19% have one here. Unless noted, calls follow the shape of the dose curve; as a rule, active = well fitted inhibition curve with a large enough effect; inconclusive = small, poorly fitted or top-dose-only effect, or another doubt; inactive = no such curve, though single readings can be large or run the other way.

SMILES	Shiga toxin inh	Pf growth 96h	CHX counter	LASV entry inh	Marburg entry inh	Pf growth 48h
Cc1cc(OCC(=O)Nc2ccc3c(c2)OCCO3)ccc1Cl	107*	8.3µM*	39*	3%	11%	3%
CC(C)COc1ccc(C(=O)Nc2ccc([N+](=O)[O-])cc2)cc1	51*	-14%	30*	?	1%	-11%
C=CCn1c(NCc2ccc(N(C)C)cc2)nc2ccccc21	+	-16%	33*	?	15%[46.1 µM]	31%
Cc1nn(-c2ccccc2)c(Cl)c1/C=N/Nc1nc2ccccc2n1C	79*	?	54*	-24%	-8%	-67%
O=C(C1CCN(C2CCN(Cc3ccsc3)CC2)CC1)N1CCOCC1	-11	?	-3	3%	18%	-4%
O=C(NCCC1=CCCCC1)C1CCCN(S(=O)(=O)c2ccccc2)C1 (configuration not stated)	28	?	0	?	?	-27%
CCC1Oc2ccccc2N(CC(=O)Nc2ccc3c(c2)OCCO3)C1=O (configuration not stated)	94*	-11%	17*	14%	22%	15%
Cc1ccc(OS(=O)(=O)c2c(C)nn(C)c2Cl)c(C)c1	-5	22%	-3	0%[46.1 µM]	-1%[46.1 µM]	?
CN(C)c1ccc(C=c2c3ccccc3n3c2c2ccccc2[n+]3C)cc1	.	.	.	7.1µM*	?	.
CCc1nc(SCC(=O)NCCc2ccccc2)c2oc3ccccc3c2n1	-10	?	1	-12%	?	0%
O=c1[nH]c(=O)n(CCC2=CCCCC2)c(O)c1C=Nc1cccc(F)c1	-18	54%	8	-2%	-14%	15%
O=C(N/N=C/c1c(O)n(CCC2=CCCCC2)c(=O)[nH]c1=O)c1ccccc1	21	?	27*	-13%	-15%	25%
CCCOC1CCCN(C(=O)c2ccc3oc(C(C)C)nc3c2)C1 (configuration not stated)	94*	34%	38*	16%	-5%	8%
S=C(NCc1ccccc1)NCc1ccc2c(c1)OCO2	-6	25%	-1	10%	17%	17%
O=C(Oc1ccc2ccccc2c1)c1ccco1	33	-9%	20*	-4%	-21%	1%
CCOC(=O)c1ccccc1NC(=O)CSc1nccn1Cc1ccco1	.	.	.	-12%[46.1 µM]	.	.
O=C(COc1ccc(F)cc1)N1CCc2ccccc2C1	26	30%	32*	?	21%	14%
Cc1oc(-c2cc3c(cc2Cl)OCO3)nc1CN1CCCC(C(=O)N2CCOCC2)C1 (configuration not stated)	-13	?	-2	9%[46.1 µM]	15%[46.1 µM]	5%
O=C1C2C(c3cccc(/C=C/c4ccccc4)c3)CC=CC2C(c2ccc3ccccc3c2)N1Cc1ccccc1 (configuration not stated)	-2	?	6	.	.	?
CCOC(=O)c1cnc2ccc(Cl)cc2c1NCCN(C)C	35	4.7µM*	26*	3%	?	?
CN1CCC(=NNC(=O)c2ccco2)CC1	79*	?	67*	10%	12%	53%
Cc1nc2ccc([N+](=O)[O-])cc2c(=O)n1Cc1cccc(Br)c1	3	-5%	-2	12%[46.1 µM]	?	-14%
NC(=O)[C@@H]1CCCN1C(=O)c1cc(COc2ccc3c(c2)CCCC3)on1	34*	?	36*	5%	16%	2%
CCOC(=O)c1cc(NC(=O)N2CCCc3ccccc32)c(C)nc1C	43	25%	20*	-13%	?	51%
COc1ccccc1NC(=O)NC1(C(=O)N2CCN(C)CC2)CCCCC1	-3	3%	-7	-1%[46.1 µM]	25%[46.1 µM]	16%
Cc1ccc2c(c1)C(=O)C(=O)N2CCOc1ccccc1	20	2%	13	?	?	5%
CC1CCC(C(=O)NC(C(=O)N2CCN(c3ccccn3)CC2)C(C)C)CC1 (configuration not stated)	28	.	11	-4%	-1%	4%
CC1CCCC(C)N1C(=O)COc1ccc(F)cc1 (configuration not stated)	12	?	26*	3%	21%[46.1 µM]	10%
Cc1ccc(S(=O)(=O)N/N=C/c2ccc(C(=O)O)cc2)cc1	-10	12µM*	0	?	-2%	31%
